In the library only some 5.6% were active in any assay of this set; here they are far more common.
CtBP-E1A blk – qHTS Assay for Inhibitors of the CtBP/E1A Interaction | 340,000 tested, 0.49% active | AlphaScreen GST-E1A/His-CtBP binding, 1536-well; active compounds read low | activity change, % (test concentration not listed) | AID 651724, 2012; in the data active means activity change below about -65%; inconclusive means mostly about -30% to -63%
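Steps: dispense buffer (Tris pH 8.0, NaCl 300 mM, TCEP 1 mM, BSA, Tween 20); add 5X protein mix (GST-E1A, His-CtBP, 125 nM each); pin 23 nL compound; 2 h at 37 °C, dark; add 5X beads (50 ug/mL); 1 h; read.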
Gal4-VP16 FLuc – VP16 counterscreen qHTS for inhibitors of ROR gamma transcriptional activity. Drosophila S2 Gal4-VP16 UAS-luciferase, luminescence, 20 h. Potency, µM (highest dose often 53.6 µM), hits mostly inhibitors. 310,000 tested, 3.5% active. AID 2546, 2010;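 further: Gal4-VP16 expression switched on by copper sulfate through the metallothionein promoter; nearly all actives have a fitted effect of over 50% in size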
PKM2 act – qHTS Assay for Activators of Human Muscle isoform 2 Pyruvate Kinase. 260,000 tested, 0.34% active. purified PKM2, Kinase-Glo ATP luminescence, activation; response scale: 0% is enzyme alone, no compound. Potency, µM (series often up to 57.5 µM), usual class: activators; further: nearly all actives have a fitted effect of over 55% in size
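ATP formation by purified human PK-M2, quantified via coupled luciferase luminescence after 1 h at room temperature with 0.1 mM ADP and 0.5 mM PEP final.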
RORgamma inh – qHTS for inhibitors of ROR gamma transcriptional activity; Drosophila S2 Gal4-RORgamma UAS-luciferase reporter, 20 h; Potency, µM (series often up to 53.6 µM), actives largely listed as inhibitors; 310,000 tested, 5.4% active; further: nearly all actives have a fitted effect of over 60% in size
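Stable Schneider cell line, Gal4 DNA-binding domain fused to ROR gamma, UAS-luciferase. Cmpd 1 hr RT → CuSO4 700 uM final → 20 hr RT → luciferase reagent 10 min → luminescence.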
Six1-Eya2 blk – qHTS Assay for Inhibitors of the Six1/Eya2 Interaction. Homeobox protein SIX1 (Homo sapiens) + Protein phosphatase EYA2 (Homo sapiens), …. AlphaScreen GST-Six1/His-Eya2 binding, biochemical; active compounds read low. activity change, % (no concentration beside the values). 360,000 tested, 0.56% active; in the data active means activity change below about -65%; inconclusive means mostly about -30% to -63%
Target sequence (O00167 whole entry, looked up): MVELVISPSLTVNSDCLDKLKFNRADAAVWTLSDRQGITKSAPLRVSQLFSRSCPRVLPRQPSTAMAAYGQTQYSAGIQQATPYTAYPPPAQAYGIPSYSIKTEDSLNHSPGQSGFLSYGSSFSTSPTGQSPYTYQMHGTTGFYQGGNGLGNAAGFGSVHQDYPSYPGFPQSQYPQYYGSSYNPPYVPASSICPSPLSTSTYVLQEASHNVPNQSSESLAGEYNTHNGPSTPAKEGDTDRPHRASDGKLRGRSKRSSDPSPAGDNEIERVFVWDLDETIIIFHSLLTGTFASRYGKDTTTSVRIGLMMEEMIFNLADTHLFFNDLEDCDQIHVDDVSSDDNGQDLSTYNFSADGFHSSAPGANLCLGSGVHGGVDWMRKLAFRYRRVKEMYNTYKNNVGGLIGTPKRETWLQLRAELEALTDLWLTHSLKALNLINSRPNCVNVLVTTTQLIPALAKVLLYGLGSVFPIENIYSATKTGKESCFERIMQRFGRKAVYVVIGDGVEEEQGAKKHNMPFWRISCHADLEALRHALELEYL
Target sequence (Q15475 whole entry, looked up): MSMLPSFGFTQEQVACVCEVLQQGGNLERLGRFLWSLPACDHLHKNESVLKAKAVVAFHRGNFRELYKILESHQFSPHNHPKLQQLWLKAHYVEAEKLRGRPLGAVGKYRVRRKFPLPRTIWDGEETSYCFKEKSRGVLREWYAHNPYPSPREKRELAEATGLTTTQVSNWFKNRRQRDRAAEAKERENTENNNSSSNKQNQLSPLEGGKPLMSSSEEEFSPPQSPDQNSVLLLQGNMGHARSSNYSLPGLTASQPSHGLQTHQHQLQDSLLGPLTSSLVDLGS
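AlphaScreen with GST-Six1 and His-Eya2 (5X mix: 250 nM and 500 nM), glutathione donor and nickel acceptor beads; buffer 50 mM Tris pH 8.0, 300 mM NaCl, 1 mM TCEP; 1 h at 37 C in the dark.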
Each line names hits and unclear results; the compound was inactive in the other large screens. Unless noted, the call rests on the fitted dose curve; in most records, active means well fitted curve in the direction sought with a large enough effect; inconclusive means small, poorly fitted or top-dose-only effect, or another doubt; inactive means no such curve, though single readings can be large; an effect the other way counts as inactive or inconclusive.

COC(=O)[C@H](CC(C)C)NC(=O)Nc1ccc(S(N)(=O)=O)cc1	none
CC(=O)Nc1ccc(O)c(-c2nc3ccccc3s2)c1	none (no result: CtBP-E1A blk)
Cc1ccc(-c2nn(-c3ccccc3)cc2/C=N/NC(=O)c2ccc(Br)o2)cc1	Gal4-VP16 FLuc 4µM, RORgamma inh 2.8µM
Cn1nc(C(F)(F)F)c(CO)c1Sc1ccc(F)cc1	none
CC1(C)NC(=O)N(CCCCOc2ccccc2[N+](=O)[O-])C1=O	none (no result: CtBP-E1A blk, Six1-Eya2 blk)
COC(=O)c1cccc(-c2ccc(C(c3c(C)[nH][nH]c3=O)c3c(C)[nH][nH]c3=O)o2)c1	RORgamma inh 11.2µM
Cc1cccc(/C=N/n2c(-c3cc(-c4ccccc4)n[nH]3)n[nH]c2=S)c1	Gal4-VP16 FLuc inconclusive, RORgamma inh 7.94µM
CC(C)=NNc1nc(-c2ccccc2)c(C)s1	RORgamma inh 11µM
CN(C(=O)Cn1cccc1C1=NC(c2ccccc2)CO1)c1ccccc1 (stereo unspecified)	none
CCOC(=O)c1c(C)oc2c1c1c(c3ccccc32)OCN(CCCC(=O)O)C1	none
COc1cc2[nH]c(=S)nc(NCCc3ccc(S(N)(=O)=O)cc3)c2cc1OC	CtBP-E1A blk -90, Six1-Eya2 blk -90
O=c1[nH]c(=S)[nH]c2sc3c(c12)CCCCCC3	Gal4-VP16 FLuc inconclusive, RORgamma inh 14µM
CCCCNC(=O)Nc1nnc(-c2ccc(OCC)cc2)o1	Gal4-VP16 FLuc 5.62µM, RORgamma inh 7.08µM
COc1ccc(S(=O)(=O)N2CCC(C(=O)NCCN3CCOCC3)CC2)cc1	none (no result: PKM2 act)
CCOc1ccc(C(=O)CC(NCc2cccs2)C(=O)O)cc1 (stereo unspecified)	Gal4-VP16 FLuc 13µM, RORgamma inh 4.5µM
Cc1cc(S(=O)(=O)c2ccc([N+](=O)[O-])cn2)ccc1Br	none (no result: Gal4-VP16 FLuc, PKM2 act, RORgamma inh)
N#Cc1ncc(Cl)c2ccccc12	none (no result: CtBP-E1A blk)
O=C(N/N=C/c1ccc(O)cc1)c1cncc(Br)c1	none (no result: PKM2 act)
Cc1cc(Br)c(OCc2ccc(C(=O)N/N=C3\CC4CC=CC34)cc2)c(Br)c1 (stereo unspecified)	Gal4-VP16 FLuc inconclusive, RORgamma inh 7.9µM
CCn1c(NC(=O)c2cccs2)nc2ccccc21	Gal4-VP16 FLuc 1.1µM, RORgamma inh 0.71µM
Cc1cc(Cl)ccc1NC(=S)NCc1ccc(Cl)cc1	RORgamma inh 2.82µM
CCCN1C2CCCC1CC(NC(=S)Nc1cc(C)cc(C)c1)C2 (stereo unspecified)	none
CS(=O)(=O)c1ccc(C(=O)OCC(=O)NC23CC4CC(CC(C4)C2)C3)cc1[N+](=O)[O-]	Gal4-VP16 FLuc inconclusive, RORgamma inh 11µM
COc1ccc(OC)c(NC(=O)Cc2csc(NC(=O)Nc3ccccc3OC)n2)c1	none (no result: Gal4-VP16 FLuc, PKM2 act, RORgamma inh)
Cc1ccccc1Cn1c(CN2CCc3ccccc3C2)nc2c1c(=O)n(C)c(=O)n2C	none
O=C(C(=O)N1CCC(Cc2ccccc2)CC1)c1cccc(Br)c1	none (no result: Gal4-VP16 FLuc, PKM2 act, RORgamma inh)
CNc1nc(C23CC4CC(CC(C4)C2)C3)cs1	RORgamma inh 10µM
CCC(CC)C(=O)N(CCc1ccc(OC)cc1)Cc1nc2ccccc2c(=O)[nH]1	Gal4-VP16 FLuc 10µM, RORgamma inh 5.01µM
CN(N=Nc1nc[nH]c1C(=O)NN)C1CCCCC1	none (no result: Gal4-VP16 FLuc, PKM2 act, RORgamma inh)
COc1ccc(N2CC(C(=O)N/N=C/c3c[nH]c4ccccc34)CC2=O)cc1 (stereo unspecified)	none
C/C(=C\C(=O)c1ccc(Cl)cc1Cl)N(C)C	Gal4-VP16 FLuc inconclusive, RORgamma inh 16µM

From PubChem BioAssay
